This note sets out measurements from PubChem BioAssay.

Molecules are shown by their SMILES. The source made the active and inactive calls. The rule behind the calls is not given here.

The experiment deals with Pantothenate synthetase (Mycobacterium tuberculosis (strain ATCC 25618 / H37Rv)) (UniProt P9WIL5). Put plainly: Recombinant Mtb pantothenate synthetase (PanC) inhibitors, coupled enzyme, confirmatory (AID 375).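 Note: 0% = full reaction with vehicle and 100% = no enzyme background.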 To be noted: coupled enzyme assay; at 10 µM, stronger effect = higher value.
Sequence of Pantothenate synthetase (Mycobacterium tuberculosis (strain ATCC 25618 / H37Rv)) (P9WIL5 whole entry, looked up): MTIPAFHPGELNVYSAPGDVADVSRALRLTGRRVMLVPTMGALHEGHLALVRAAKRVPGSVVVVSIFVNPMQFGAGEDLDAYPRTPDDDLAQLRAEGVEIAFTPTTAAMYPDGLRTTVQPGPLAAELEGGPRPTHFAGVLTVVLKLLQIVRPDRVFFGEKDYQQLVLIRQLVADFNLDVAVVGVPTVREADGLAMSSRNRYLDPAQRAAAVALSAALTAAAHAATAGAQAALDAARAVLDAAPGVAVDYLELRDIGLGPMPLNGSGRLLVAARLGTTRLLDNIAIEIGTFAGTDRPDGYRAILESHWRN
As for `CCOC(=O)C1=C(C)N(C)C(C)=C(C(=O)OCC)C1c1cccnc1`, the inhibition – broadly, the change of the read-out against control, counted positive when it falls – is 2% (inactive).

As for `CCOc1ccc2nc(SCC(=O)N3CCCCCC3)c(C#N)cc2c1`, the inhibition is 0% (inactive).

In the case of `COc1ccc(-c2nnc(SCC(=O)c3cc(C)n(Cc4cccs4)c3C)o2)cc1`, the inhibition is 0% (inactive).

Turning to `O=C1c2ccccc2C(=O)N1C/C=C/c1ccccc1`, the inhibition was 2% (inactive).

Take `CCOc1ccc(C2/C(=C(/O)c3ccc(OC)cc3)C(=O)C(=O)N2c2cc(C)on2)cc1OC` (stereo not given): the inhibition is 0% (inactive).

Consider `COc1ccccc1N(CC(=O)NC1CCCC1)C(=O)c1csnn1`, for which the inhibition is 1% (inactive).

Consider `CCOC(=O)/C=C1\SCC(=O)N1Cc1nnc(-c2ccccc2Br)o1`, for which the inhibition is 0% (inactive).

Consider `CCn1cc(C(=O)NCC2COc3ccccc3O2)c2cc(OC)c(OC)cc2c1=O` (stereo not given), for which the inhibition is 11% (inactive).

On to `CCN(CC)CCCN1C(=O)C(=O)/C(=C(/O)c2ccc(C)cc2)C1c1ccccn1` (stereo not given), for which the inhibition was 3% (inactive).

In the case of `COC(=O)c1onc(C(=O)c2ccccc2)c1C(=O)OC`, the inhibition was 0% (inactive).

Turning to `O=C(CN1CCC(n2nnc3cc(F)ccc32)CC1)Nc1ccc2c(c1)CCC2`, the inhibition is 0% (inactive).

Regarding `CCOCCCNC(=O)CN1CCN(Cc2ccccc2C)C1=O`, the inhibition was 5% (inactive).

Regarding `CCOC(=O)CC(=O)CSc1nc(-c2cccnc2)ccc1C#N`, the inhibition was 0% (inactive).

On to `O=c1[nH]c(SCc2ccc(F)cc2)nc2c1cnn2-c1ccc(F)cc1`, for which the inhibition was 0% (inactive).

On to `CC1CCCN(C(=O)c2cc(F)c(F)cc2Cl)C1` (stereo not given), for which the inhibition is 0% (inactive).

Take `COc1cccc(N2CCN(Cc3cccnc3)CC2)c1`: the inhibition is 3% (inactive).

For `CC(C)C[C@H](NC(=O)[C@@H]1O[C@H]1C(=O)O)C(=O)NCCCCN=C(N)N`, the inhibition was 1% (inactive).

Regarding `COc1cc(C2c3c(oc4c(C)cc(C)cc4c3=O)C(=O)N2Cc2cccnc2)ccc1O` (stereo not given), the inhibition was 0% (inactive).

`Cc1ccc(NC(=O)CNc2cccc(C)c2C)c(C)c1`: the inhibition is 0% (inactive).

For the molecule `NS(=O)(=O)c1cc2c(cc1Cl)NCNS2(=O)=O`, the inhibition was 0% (inactive).

Regarding `O=C(Nc1ccc2c(c1)nc1n2CCSC1)c1ccccc1`, the inhibition was 0% (inactive).

For `c1ccc2c(CC3=NCCN3)cccc2c1`, the inhibition was 0% (inactive).

As to `C/C(=N\O)C(=O)C(CN1CCCCC1)CN1CCCCC1`, the inhibition was 0% (inactive).

For `COc1cccc(-c2nnc3sc(C4CCCCC4)nn23)c1`, the inhibition is 4% (inactive).

Turning to `CC(C)c1nc(N2CCN(C(=O)c3ccco3)CC2)c2c3c(sc2n1)CCCC3`, the inhibition is 1% (inactive).

As for `O=C(Nc1cccc(NC(=O)c2ccco2)c1)c1ccc2c(c1)OCO2`, the inhibition was 0% (inactive).

As to `CCOC(=O)CSc1nnc(NC(=O)c2cccc(S(=O)(=O)N3CCCCC3)c2)s1`, the inhibition is 5% (inactive).

For the molecule `COc1ccc(NC(=O)CSc2nc3c(c(=O)n2-c2ccccc2OC)SCC3)cc1`, the inhibition was 3% (inactive).

As for `CCOC(=O)[C@H](CCc1ccccc1)N[C@@H](C)C(=O)N1CCC[C@H]1C(=O)O`, the inhibition is 0% (inactive).

As for `O=C(CCn1c(=O)sc2ccccc21)NC1=NCCS1`, the inhibition was 3% (inactive).

`c1ccc(CC2CCN(C(c3cccs3)c3nnnn3C3CCCC3)CC2)cc1` (stereo not given): the inhibition was 3% (inactive).

For `O=C(CN(c1ccc(F)cc1)S(=O)(=O)c1ccc2c(c1)OCCO2)NCC1CCCO1` (stereo not given), the inhibition was 0% (inactive).

As for `O=C1c2ccccc2C(=O)N1OCc1ccccc1`, the inhibition was 0% (inactive).

Regarding `CS(=O)(=O)N(Cc1ccco1)CC(O)Cn1c2ccccc2c2ccccc21` (stereo not given), the inhibition is 0% (inactive).

Take `C1CCc2nnc(-c3nnc4n3CCCCC4)n2CC1`: the inhibition was 10% (inactive).

For `c1ccc(-c2n[nH]c3ccccc23)cc1`, the inhibition is 0% (inactive).

Consider `O=C(C1CC1)N1CCc2cc(S(=O)(=O)N(CCO)Cc3ccccc3)ccc21`, for which the inhibition was 0% (inactive).

In the case of `O=c1c2ccccc2nc(SCc2cccc(F)c2)n1Cc1ccco1`, the inhibition was 4% (inactive).

`CC(CN1CCCCC1)OC(=O)c1ccc(Cl)cc1Cl` (stereo not given): the inhibition was 0% (inactive).

On to `O=C1CC(c2ccccc2)CC(O)=C1C=NCCN1CCOCC1` (stereo not given), for which the inhibition is 5% (inactive).
